This note sets out measurements from PubChem BioAssay (NCATS).

“And” between values parts separate entries of the source, which are not always exact repeats. Identical values can stand only once. Inconclusive results are not listed. Entries that show only a call come without a potency. The source made the active and inactive calls. The call rests on the fitted dose curve; in most records, active means well fitted curve in the direction sought with a large enough effect; inconclusive means small, poorly fitted or top-dose-only effect, or another doubt; inactive means no such curve, though single readings can be large; an effect the other way counts as inactive or inconclusive.

In the first experiment the target is Cellular tumor antigen p53 (Homo sapiens) (UniProt P04637). In words: Primary qHTS for small molecule compounds that upregulate eGFP-tagged delta133p53alpha (in N-terminal) cells. (AID 2060322). Further: nearly all actives have a fitted effect of over 75% in size. As to conditions: NCI-H358 eGFP-delta133p53alpha fluorescence, 24 h; activation: hits give high values. In short, it runs like this: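 NCI-H358 cells pre-induced 24 h with 10 ng/ml doxycycline to express N-terminal eGFP-delta133p53alpha, then dosed 24 h at 37C without doxycycline; fixed, Hoechst-stained, GFP intensity by laser scanning cytometry, normalized to DMSO (0%) and 57.5 uM 5-azacytidine (100%).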
Cellular tumor antigen p53 (Homo sapiens), sequence (P04637 whole entry, looked up): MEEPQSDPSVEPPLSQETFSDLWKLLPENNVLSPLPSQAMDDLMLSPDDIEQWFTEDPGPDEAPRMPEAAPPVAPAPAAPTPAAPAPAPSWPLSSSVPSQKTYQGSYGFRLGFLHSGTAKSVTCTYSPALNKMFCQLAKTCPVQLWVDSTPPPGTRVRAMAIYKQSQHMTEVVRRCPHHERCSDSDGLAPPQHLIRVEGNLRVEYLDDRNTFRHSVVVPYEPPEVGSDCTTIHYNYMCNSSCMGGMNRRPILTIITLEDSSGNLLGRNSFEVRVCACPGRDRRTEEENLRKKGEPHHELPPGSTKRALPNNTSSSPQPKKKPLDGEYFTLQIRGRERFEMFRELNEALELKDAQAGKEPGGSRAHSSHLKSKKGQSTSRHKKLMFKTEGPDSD
A general note: qHTS replaces the single test concentration by a dilution series.
On to `CCc1cccc2c3c([nH]c12)C(CC)(CC(=O)O)OCC3` (stereo not given), for which the activation was -0.565% (inactive) and -1.6% (inactive).

Take `CO[C@@]1(NC(=O)CSCC#N)C(=O)N2C(C(=O)O)=C(CSc3nnnn3C)CS[C@@H]21`: the activation is 11.9% (inactive) and 5.62% (inactive).

For the compound `CC(=O)C(C)=O`, the activation was -5.18% (inactive).

As to `CC(C)NCC(O)COc1ccc(COCCOC(C)C)cc1` (stereo not given), the activation is -8.37% (inactive) and -9.29% (inactive) and -8.52% (inactive).

As to `C=CCc1ccccc1OCC(O)CNC(C)C` (stereo not given), the activation is 2.82% (inactive) and -28% (inactive).

Consider `OCC1NCC(O)C(O)C1O` (stereo not given), for which the activation is -36.6% (inactive).

As to `Nc1ncnc2c1nc(Br)n2C1OC2COP(=O)(O)O[C@@H]2C1O` (stereo not given in full), the activation is -6.56% (inactive).

Consider `Nc1ncnc2c1ncn2[C@@H]1O[C@H](COP(=O)(O)CP(=O)(O)OP(=O)(O)O)[C@@H](O)[C@H]1O`, for which the activation was 7.87% (inactive).

Turning to `CCCN(CC1CC1)c1nc(C)nc(Nc2c(Cl)cc(Cl)cc2Cl)c1Cl`, the activation is -22.7% (inactive).

On to `CN1C2CCC1CC(OC(c1ccccc1)c1ccccc1)C2` (stereo not given), for which the activation was -19.6% (inactive).

On to `COc1cccc(OC)c1OCCNCC1COc2ccccc2O1` (stereo not given), for which the activation was 7.71% (inactive).

For the compound `CCCCC[C@H](CC(=O)NO)C(=O)N[C@H](C(=O)N1CCC[C@H]1CO)C(C)C`, the activation is -6.85% (inactive).

Regarding `COc1cc([C@@H]2c3cc4c(cc3[C@H](O)C3COC(=O)[C@@H]32)OCO4)cc(OC)c1OC` (stereo not given in full), the activation was -47.3% (inactive).

For `N[C@@H](CC(=O)O)C(=O)O`, the activation was -3.52% (inactive).

On to `NCCCS(=O)(=O)O`, for which the activation is 14.5% (inactive).

For `O=P(O)(O)C(Cl)(Cl)P(=O)(O)O`, the activation was -11.2% (inactive).

In the case of `C[N+](C)(C)CCOC(N)=O`, the activation was -23.4% (inactive) and -15.4% (inactive).

For the compound `CN(C)CCC(c1ccc(Cl)cc1)c1ccccn1` (stereo not given), the activation is -24.5% (inactive).

Take `CC(N)C(=O)OC(C)(C)Cc1ccc(Cl)cc1` (stereo not given): the activation is 19.8% (inactive) and -28.1% (inactive).

Take `NC(N)=N[C@@H](CCC(=O)O)C(=O)O`: the activation is -4.46% (inactive).

Turning to `CN(CC[C@@H](Oc1ccc(C(F)(F)F)cc1)c1ccccc1)CC(=O)O`, the activation was 2.22% (inactive).

Regarding `CNCCCC1c2ccccc2C=Cc2ccccc21`, the activation was -1.67% (inactive) and -3.36% (inactive).

In the case of `CC(N)(C(=O)O)c1ccc(C(=O)O)cc1` (stereo not given), the activation was 7.46% (inactive).

On to `CC(=O)O[C@H]1C[C@@H]2CC[C@@H]3[C@H](CC[C@@]4(C)[C@H]3C[C@H]([N+]3(C)CCCCC3)[C@@H]4OC(C)=O)[C@@]2(C)C[C@@H]1[N+]1(C)CCCCC1`, for which the activation is -16.6% (inactive).

Turning to `COCCOc1cc2nc[nH]c(=O)c2cc1OCCOC`, the activation is -30.8% (inactive).

The target is the same in a further experiment. In words: Primary qHTS for small molecule compounds that upregulate eGFP-tagged delta133p53alpha (in C-terminal) cells. (AID 2060324). As to conditions: NCI-H358 delta133p53alpha-eGFP (C-terminal tag), GFP fluorescence imaging, 24 h; series mostly up to 57.5 µM. In short, it runs like this:
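NCI-H358 cells with doxycycline-inducible D133p53a-eGFP (C-terminal tag), pre-induced 24 h with 100 ng/ml doxycycline, plated 800/well in doxycycline-free medium and treated 24 h at 37 °C with compound titrations. Cells were then fixed and Hoechst-stained, and GFP intensity was read by laser scanning cytometry.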
For `COc1cc(C(O)CO)ccc1O` (stereo not given), the Potency entry is “inactive”.

For the compound `O=C1C2C=CC=CC2=NC(=S)N1CCN1CCC(=C(c2ccc(F)cc2)c2ccc(F)cc2)CC1` (stereo not given), the Potency entry was “inactive”.

`CCN(CC)CC(=O)Nc1c(C)cccc1C`: the Potency result is “inactive”.

In the case of `COC(=O)C1=C(C)NC(C)=C([N+](=O)[O-])C1c1ccccc1C(F)(F)F` (stereo not given), the Potency result is “inactive”.

`NC(N)=NCc1cccc(I)c1`: the Potency entry is “inactive”.

`CN(C)CC/C=C1\c2ccccc2COc2ccccc21`: the Potency entry is “inactive”.

Take `CN1CC(O)C(O)C(O)C1CO` (stereo not given): the Potency result was “inactive”.

For the compound `COc1ccc2c(c1)c(CC(=O)O)c(C)n2C(=O)c1ccccc1`, the Potency entry was “inactive”.

`O=C(O)CNC(=O)C(CS)Cc1ccccc1` (stereo not given): the Potency result was “inactive”.

On to `Cc1nc2ccccn2c(=O)c1CCN1CCC(C(=O)c2ccc(F)cc2)CC1`, for which the Potency result was “inactive”.

As for `C[C@H](Cc1ccccc1)Nc1ncnc2c1ncn2[C@@H]1O[C@H](CO)[C@@H](O)[C@H]1O`, the Potency result is “inactive”.

Turning to `CO/N=C(\C(=O)N[C@@H]1C(=O)N2C(C(=O)O)=C(COC(C)=O)CS[C@H]12)c1csc(N)n1`, the Potency entry was “inactive”.

`Nc1ccc(-c2nc3ccc(-c4nc5ccc(N)cc5[nH]4)cc3[nH]2)cc1`: the Potency entry is “inactive”.

Regarding `N=C(N)SCCN`, the Potency entry is “inactive”.

For the compound `Nc1ccc(S(=O)(=O)Nc2ccnn2-c2ccccc2)cc1`, the Potency result is “inactive”.

With `CCc1cccc2c3c([nH]c12)C(CC)(CC(=O)O)OCC3` (stereo not given), the Potency entry is “inactive”.

Consider `CO[C@@]1(NC(=O)CSCC#N)C(=O)N2C(C(=O)O)=C(CSc3nnnn3C)CS[C@@H]21`, for which the Potency result was “inactive”.

`CC(=O)C(C)=O`: the Potency entry is “inactive”.

As for `CC(C)NCC(O)COc1ccc(COCCOC(C)C)cc1` (stereo not given), the Potency result is “inactive”.

In the case of `C=CCc1ccccc1OCC(O)CNC(C)C` (stereo not given), the Potency entry is “inactive”.

For `OCC1NCC(O)C(O)C1O` (stereo not given), the Potency result was “inactive”.

`Nc1ncnc2c1nc(Br)n2C1OC2COP(=O)(O)O[C@@H]2C1O` (stereo not given in full): the Potency entry was “inactive”.

Turning to `Nc1ncnc2c1ncn2[C@@H]1O[C@H](COP(=O)(O)CP(=O)(O)OP(=O)(O)O)[C@@H](O)[C@H]1O`, the Potency result is “inactive”.

As to `CCCN(CC1CC1)c1nc(C)nc(Nc2c(Cl)cc(Cl)cc2Cl)c1Cl`, the Potency result was “inactive”.

For the compound `CN1C2CCC1CC(OC(c1ccccc1)c1ccccc1)C2` (stereo not given), the Potency entry is “inactive”.

In the case of `COc1cccc(OC)c1OCCNCC1COc2ccccc2O1` (stereo not given), the Potency result is “inactive”.

Regarding `CCCCC[C@H](CC(=O)NO)C(=O)N[C@H](C(=O)N1CCC[C@H]1CO)C(C)C`, the Potency entry is “inactive”.

Take `COc1cc([C@@H]2c3cc4c(cc3[C@H](O)C3COC(=O)[C@@H]32)OCO4)cc(OC)c1OC` (stereo not given in full): the Potency result is “inactive”.

As for `N[C@@H](CC(=O)O)C(=O)O`, the Potency result is “inactive”.

With `NCCCS(=O)(=O)O`, the Potency result is “inactive”.

Consider `O=P(O)(O)C(Cl)(Cl)P(=O)(O)O`, for which the Potency result was “inactive”.

With `C[N+](C)(C)CCOC(N)=O`, the Potency result is “inactive”.

`CN(C)CCC(c1ccc(Cl)cc1)c1ccccn1` (stereo not given): the Potency entry was “inactive”.

On to `CC(N)C(=O)OC(C)(C)Cc1ccc(Cl)cc1` (stereo not given), for which the Potency result is “inactive”.

`NC(N)=N[C@@H](CCC(=O)O)C(=O)O`: the Potency result is “inactive”.

Turning to `CN(CC[C@@H](Oc1ccc(C(F)(F)F)cc1)c1ccccc1)CC(=O)O`, the Potency result was “inactive”.

As for `CNCCCC1c2ccccc2C=Cc2ccccc21`, the Potency result was “inactive”.

For the compound `CC(N)(C(=O)O)c1ccc(C(=O)O)cc1` (stereo not given), the Potency result is “inactive”.

For the compound `CC(=O)O[C@H]1C[C@@H]2CC[C@@H]3[C@H](CC[C@@]4(C)[C@H]3C[C@H]([N+]3(C)CCCCC3)[C@@H]4OC(C)=O)[C@@]2(C)C[C@@H]1[N+]1(C)CCCCC1`, the Potency entry was “inactive”.

Take `COCCOc1cc2nc[nH]c(=O)c2cc1OCCOC`: the Potency entry is “inactive”.
